An excerpt weighted towards active compounds, which were near 12% of everything screened.
Pf growth 96h = Primary qHTS for delayed death inhibitors of the malarial parasite plastid, 96 hour incubation; P. falciparum luciferase reporter growth, 96 h; Potency, µM (top dose mostly 28.7 µM), inactives show top-dose activity change, negative = inhibition, usual class: inhibitors; hit rate 6.9% among 320,000; also: % is scaled to controls: 0 for no effect and ±100 for the full control effect
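Parasite growth measured via integrated firefly luciferase reporter in P. falciparum. Infected erythrocytes at 2% hematocrit, 0.05% parasitemia final were treated 96 hours at 37 C under 5% CO2, and luminescence was read.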
Pf growth 48h = Primary qHTS for delayed death inhibitors of the malarial parasite plastid, 48 hour incubation; hit rate 5.9% among 310,000; AID 504832, 2011; Potency, µM (titrated, usually from 28.7 µM), for inactives: at the top dose activity change, negative = inhibition, actives largely listed as inhibitors; P. falciparum luciferase growth in erythrocytes, 48 h; also: % is scaled to controls: 0 for no effect and ±100 for the full control effect
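Parasite viability was followed by luminescence of a genomically integrated firefly luciferase. Cultures held 0.1% parasitemia at 2% hematocrit (final), incubated under 5% CO2 at 37 C.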
AmpC inh no detg = qHTS Inhibitors of AmpC Beta-Lactamase (assay without detergent) | P00811 | AmpC nitrocefin hydrolysis, absorbance 480 nm, 0.0001% Triton | Potency, µM (series often up to 57.1 µM), inactives show at the highest dose activity change, negative = inhibition, actives largely listed as inhibitors | hit rate 0.52% among 330,000 | AID 485341, 2010;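 also: plate controls were no compound for no effect and no enzyme for full effect; nearly all actives have a fitted effect of over 20% in size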
Target sequence (P00811 whole entry, looked up): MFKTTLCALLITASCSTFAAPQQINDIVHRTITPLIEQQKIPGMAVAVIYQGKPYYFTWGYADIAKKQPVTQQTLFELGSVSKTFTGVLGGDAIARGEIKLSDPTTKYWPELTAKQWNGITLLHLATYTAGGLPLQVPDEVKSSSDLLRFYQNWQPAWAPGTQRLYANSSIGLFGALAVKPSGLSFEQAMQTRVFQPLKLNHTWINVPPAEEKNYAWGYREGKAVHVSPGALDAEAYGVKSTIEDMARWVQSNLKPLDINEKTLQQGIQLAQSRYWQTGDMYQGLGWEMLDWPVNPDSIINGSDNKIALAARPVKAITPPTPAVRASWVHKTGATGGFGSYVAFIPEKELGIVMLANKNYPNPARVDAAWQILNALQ
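AmpC (5.3 nM in the dispensed reagent) in 20 mM phosphate pH 7.0 with 0.01% (detergent screen) or 0.0001% Triton X-100 was preincubated with compounds for 15 min at room temperature. Nitrocefin was then added from an 800 uM solution, and hydrolysis was followed at 480 nm.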
AmpC inh detg = qHTS Inhibitors of AmpC Beta-Lactamase (assay with detergent) | AmpC hydrolysis of nitrocefin, absorbance 480 nm, 0.01% Triton | hit rate 0.041% among 370,000 | P00811 | Potency, µM (series often up to 114 µM), without a hit: at the highest dose activity change, negative = inhibition, hits mostly inhibitors;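 also: 0% = no-compound wells and -100% = no-enzyme wells; nearly all actives have a fitted effect of over 25% in size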
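AmpC (5.3 nM in the dispensed reagent) in 20 mM phosphate pH 7.0 with 0.01% (detergent screen) or 0.0001% Triton X-100 was preincubated with compounds for 15 min at room temperature. Nitrocefin was then added from an 800 uM solution, and hydrolysis was followed at 480 nm.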
Sm TGR block = qHTS Assay for the Inhibitors of Schistosoma Mansoni Peroxiredoxins | Schistosoma mansoni thioredoxin glutathione reductase (TGR), Q962Y6 | AID 485364, 2010 | purified TGR, DTNB reduction, TNB absorbance 405 nm | Potency, µM (titrated, usually from 114 µM), inactives show at the highest dose activity change, negative = inhibition, actives largely listed as inhibitors | hit rate 3% among 360,000; also: % is scaled to controls: 0 for no effect and ±100 for the full control effect; nearly all actives have a fitted effect of over 60% in size
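TGR 20 nM + NADPH 100 uM (dispensed conc.), cpd preinc 15 min RT; start with NADPH (500 uM addition) then DTNB (15 mM addition). Kinetic TNB absorbance, 405 nm filter. Four-parameter Hill fit across titration.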
SARS PLP yeast = qHTS of Yeast-based Assay for SARS-CoV PLP. S. cerevisiae expressing SARS-CoV PLpro, growth rescue. Potency, µM (titrated, usually from 32.9 µM), inactives show top-dose activity, positive = growth rescue, hits mostly activators. AID 485353, 2010. hit rate 0.19% among 330,000; calls by dose curve; also: 0% is about no effect; nearly all actives have a fitted effect of over 55% in size
Active calls of the source: *; i = inactive; u = inconclusive; x = no result shown. Unless noted, calls follow the shape of the dose curve; as a rule, active = well fitted curve in the direction sought with a large enough effect; inconclusive = small, poorly fitted or top-dose-only effect, or another doubt; inactive = no such curve, though single readings can be large; an effect the other way counts as inactive or inconclusive. Potency is read from the fitted curve at half-maximal effect.

SMILES	Pf growth 96h	Pf growth 48h	AmpC inh no detg	AmpC inh detg	Sm TGR block	SARS PLP yeast
COc1cccc(CN(C)C(=O)c2cc(-c3ccc(F)cc3)nc3ccccc23)c1	13µM*	u	-1%	4%	2.2µM*	-1%
O=C(Nc1nc2ccccc2n1CCN1CCOCC1)c1ccc(Cl)cc1	u	13µM*	-3%	-7%	-2%	0%
COc1cccc(OCC(=O)O)c1	24%	71%	-18%	-9%	5%	1%
CCCN(C(=O)COc1cc(=O)n(CC)c2ccccc12)c1ccc(C(C)C)cc1	x	x	x	-14%	-12%	x
CCOc1cccc(C(=O)Nc2ccc(NC(=O)c3ccccc3)c(C)c2)c1	1%	u	-49%	-14%	-5%	u
Cc1ccc(C)c(/C=N/Nc2nc3ccccc3c(=O)n2O)c1	7%	34%	-20%	0%	15%	2%
CCc1cccc(NC(=O)CCCn2nc(CC)n3c(cc4occc43)c2=O)c1	12µM*	u	12%	4%	-18%	-4%
O=C(OC(c1ccccc1)c1nccc2ccccc12)c1cc([N+](=O)[O-])cc([N+](=O)[O-])c1 (centres undefined)	10µM*	-14%	-18%	6%	0%	-69%
CCOc1ccccc1OCCCNCc1ccco1	19%	-10%	0%	4%	-3%	2%
OCC[C@H]1C[C@H](O)[C@@H](O)[C@@]2(OCc3ccccc32)O1	66%	-4%	-18%	-8%	45µM*	0%
CCOc1ccc(CCNC(=O)CN2C(=O)NC3(CCCCCC3)C2=O)cc1OCC	u	13µM*	13%	u	-2%	-2%
O=C1c2cccc3c([N+](=O)[O-])ccc(c23)C(=O)N1Cc1cccnc1	5%	u	8%	2%	25µM*	-24%
O=C(NC1CCCN(C2Cc3ccccc3C2)C1)c1ccc(F)cc1Cl (centres undefined)	-3%	-5%	-2%	-12%	0%	u
COc1ccc(OC)c2[nH]c(=O)c(CCNC(=O)c3cccs3)cc12	-56%	u	-11%	-2%	4%	1%
CCCN(CCC)C(=O)Cn1c(=O)n(-c2ccc(CC)cc2)c(=O)c2ccc(C(=O)NCCc3ccccc3)cc21	x	x	x	3%	8%	x
O=C(Nc1ccccn1)c1cc(-c2cccc(Cl)c2)nc2ccccc12	43%	3.3µM*	-15%	4%	10%	-1%
Cc1cc(NC(=O)c2cccs2)ncc1NC(=O)C(C)C	2.3µM*	232%	6%	-10%	0%	-8%
COc1cc(O)ccc1-c1nc2cc(C)ccn2c1Nc1ccccc1C	x	x	x	11%	7%	x
O=C1C2CC=CCC2C(=O)N1c1ccc(OCC(O)Cn2nnc3ccccc32)cc1 (centres undefined)	15µM*	x	-2%	4%	4%	20%
CCn1nnnc1SCC(=O)N1CCCc2ccccc21	u	20%	-9%	-1%	-6%	14%
CCn1c2ccccc2c2cc(N=C3SC(CC(=O)Nc4ccccc4OC)C(=O)N3CCOC)ccc21 (centres undefined)	u	9.3µM*	60%	-5%	-7%	10%
Cc1ccc(CNc2nc(-c3ccco3)nn2S(C)(=O)=O)cc1	x	x	x	9%	-9%	x
COc1ccc(CCNC(=O)c2c(C)nc3ccccn23)cc1	12µM*	u	-12%	u	9%	-2%

Source: PubChem
